Compound activity deposited in PubChem BioAssay by National Center for Advancing Translational Sciences (NCATS).
Shiga toxin inh = blocks Shiga toxin action in Vero cells. 290,000 tested, 9.2% active. Vero cells, Shiga toxin protein synthesis inhibition reporter. inhibition, % at 38.7 µM; in the data active = inhibition mostly above about 28%, no sharp cut-off; inactive = mostly below about 43%; note: 0% is about no effect
Pf growth 48h = P. falciparum growth inhibition at 48 hours (one generation); P. falciparum luciferase growth in erythrocytes, 48 h; 310,000 tested, 5.9% active; AID 504832; Potency, µM (titrated, usually from 28.7 µM), without a hit: at the top dose activity change, negative = inhibition, most hits filed as inhibitors; note: potency is the fitted concentration of half-maximal effect; % is set by controls: 0 for no effect and ±100 for the full control effect
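In quantitative HTS format, infected erythrocytes bearing luciferase-reporter parasites were treated for a single generation at 37 C. Luminescence after adding detection reagent served as the growth measure.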
CHX counter = counter-screen for Shiga toxin inhibitors: cycloheximide protein synthesis inhibition; max response, %; cell reporter, cycloheximide protein synthesis inhibition counterscreen; 300,000 tested, 12% active; AID 2314; in the data active = max response mostly above about 13%, no sharp cut-off; inactive = mostly below about 14%; note: read at 38.3 µM for the half of the compounds with a filed dose; 0% is about no effect
Pf growth 96h = P. falciparum growth inhibition at 96 hour, primary screen for plastid delayed-death inhibitors; 320,000 tested, 6.9% active; Potency, µM (titrated, usually from 28.7 µM), inactives show top-dose activity change, negative = inhibition, most hits filed as inhibitors; P. falciparum luciferase reporter growth, 96 h; note: potency is the fitted concentration of half-maximal effect; % is set by controls: 0 for no effect and ±100 for the full control effect
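Delayed-death screen, second-generation endpoint: infected erythrocytes, 2% hematocrit, 0.05% parasitemia final; 96 hours at 37 C, 5% CO2; luciferase detection reagent; luminescence decrease equals reduced growth.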
* = called active by the depositor; i = inactive; ? = inconclusive; · = not tested or not shown; [ ] = another dose, or the depositor's remark. Compounds with a hit are over-represented: about 21% of the library has one in this group of screens. Unless noted, calls come from the whole dose curve; as a rule, active = well fitted inhibition curve with a large enough effect; inconclusive = small, poorly fitted or top-dose-only effect, or another doubt; inactive = no such curve, though single readings can be large or run the other way.

SMILES | Shiga toxin inh | Pf growth 48h | CHX counter | Pf growth 96h
O=C(CSc1ccc2nnc(-c3ccccn3)n2n1)Nc1cccc(F)c1 | 9 | ? | 8 | 13µM*
C=Cc1ccc(Cn2c(=O)n(CCCOC)c(=O)c3sccc32)cc1 | -1 | -20% | 5 | ?
COc1cccc2cc(C(=O)NCCN3CCOCC3)c(=O)oc12 | -7 | 13% | 1 | 15%
COC(=O)C1CCCCN1C(=O)c1ccc2oc(C(C)C)nc2c1 (configuration not stated) | 57* | -15% | 27* | ?
CN1CCCC(CN2c3ccccc3Sc3ccccc32)C1 (configuration not stated) | -5 | ? | -3 | ?
C[C@H]1CN=C2N(CCNC(=O)CCC3CCCCC3)[C@H](Cc3ccc(O)cc3)CN21 | -14 | 5% | 1 | 12µM*
CN(C(=O)COC(=O)c1ccccc1Cc1ccccc1)C1CCS(=O)(=O)C1 (configuration not stated) | 15 | 66% | 9 | 5%
O=C(Cc1ccc([N+](=O)[O-])cc1)Nc1ccc(O)cc1C(=O)O | -15 | 2% | -3 | 5.2µM*
COc1cc(/C=N/NC(=S)NCCN2CCOCC2)cc(OC)c1O | 77* | 22% | 19* | 2%
Cc1ccc(CS(=O)(=O)CCC(=O)NCc2ccccc2Cl)cc1 | -2 | 0% | 2 | 10%
O=C(CCCn1cncn1)N1CCCC(Nc2ccc(F)cc2)C1 (configuration not stated) | -6 | 10% | 9 | 13%
Cc1cc(O)cc(O)c1C(=O)Cc1ccccc1 | 17 | 15% | 9 | 28%
CN(CC(=O)Nc1ccccc1Cl)C(=O)CN1C(=O)NC(c2ccccc2)(c2ccccc2)C1=O | · | ? | · | -2%
CC(C)(C)n1cnc2cc(NCc3cccs3)ccc21 | 120* | 196% | 30* | -18%
CCC1Nc2ncnc(N3CCN(c4ccccc4)CC3)c2N(Cc2ccc(Br)cc2)C1=O (configuration not stated) | · | 12µM* | · | ?
NC(=O)C1CCN(C(=O)c2ccc3ccccc3c2)CC1 | 33* | 52% | 17* | 16%
C[C@@H](NC(=O)[C@@H]1Cc2ccccc2CN1)C(=O)NC1CCCCC1 | 14 | -8% | 9 | 10%
CC(C)CNC(=S)Nc1ccc(Oc2ccccc2)cc1 | 23 | 5% | 21* | 5.2µM*
CC(C)c1nnc(-c2ccc(Cl)cc2)c(N(C)C)n1 | -14 | ? | 3 | 9.3µM*
COc1cccc2sc(NNC(=O)COc3ccccc3)nc12 | 14 | -6% | -4 | -41%[1.15 µM]
CCn1cc(CN2CCC(C(=O)Nc3cccc(-c4cccc(F)c4)c3)CC2)cn1 | -3 | ? | -2 | 0%
COc1cccc(/C=C/c2n[nH]c(=O)c(C#N)c2C)c1 | -9 | ? | 6 | ?
CCCN(CCC)C(=O)C[n+]1cccc(/C=N/O)c1 | -10 | ? | -5 | ?
COc1ccc(C(C)NC(=O)C2CCCC2)cc1OC (configuration not stated) | -7 | ? | -2 | -12%
Cc1oncc1C(=O)Nc1cccc2ccccc12 | -7 | -16% | -3 | ?
SMILES | Shiga toxin inh | Pf growth 48h | CHX counter | Pf growth 96h
COc1ccc(/C=C(\C#N)C(=O)OCC(=O)Nc2ccc(-c3nc4ccc(C)cc4s3)cc2)cc1 | 123* | 91% | 28* | 168%
CC(=O)c1cccc(N(CC(=O)Nc2ccc(F)cc2F)S(C)(=O)=O)c1 | 51* | 30% | 30* | 17%
COc1cc(CCN2C(=O)N[C@@H](c3cccc(C(F)(F)F)c3)C(C(C)=O)=C2C)cc(OC)c1OC | 3 | 13µM* | -1 | 10µM*
CN1c2ccc([N+](=O)[O-])cc2CC2(C(=O)NC(=O)N(c3ccccc3)C2=O)C1c1ccccc1 (configuration not stated) | -5 | 3.3µM* | -5 | 2.9µM*
CC(OC(=O)Cc1n[nH]c(=O)c2ccccc12)C(=O)Nc1ccc(F)cc1 (configuration not stated) | · | ? | · | -13%
CCOC(=O)C1=C(COC(=O)[C@@H]2CCCN2S(=O)(=O)c2ccc(C)cc2)NC(=O)NC1C (some centres not stated) | 10 | 14% | 12* | 20%
Cc1ccc(C(C)(C)C)cc1S(=O)(=O)Nc1cccc(S(=O)(=O)NC2=NCCC2)c1 | -3 | 15% | -6 | -26%
O=C(O[C@@H](C(=O)O)[C@@H](OC(=O)c1ccccc1)C(=O)O)c1ccccc1 | · | 43% | · | 38%
CS(=O)(=O)N1CCC(Oc2ccccc2C(=O)N2CCC[C@H]2CO)CC1 | 40 | 13% | 17* | -9%
N#CCCN(C(=O)COC(=O)CCNS(=O)(=O)c1ccccc1)c1ccccc1 | · | 12% | · | 7%
CCOC(=O)Cc1csc(NC(=O)C2CCCN(S(=O)(=O)c3cnc[nH]3)C2)n1 (configuration not stated) | -6 | · | -7 | 9%
COc1ccc(-c2csc(Nc3ccc(S(N)(=O)=O)cc3)n2)cc1 | 14 | -20% | 7 | ·
COc1ccc(C)cc1Nc1n[n+](-c2ccccc2)c(-c2ccc(C(=O)O)cc2)s1 | -4 | 18% | -4 | 2.3µM*
CC(C)n1c(SCc2ccc(Cl)cc2)nc2c1c(=O)[nH]c(=O)n2C | -12 | · | 1 | 12µM*
Cc1ccc2c(c1C)OC(=O)CC2c1ccccc1 (configuration not stated) | -7 | 3% | -1 | ?
O=c1c(Cc2ccc(F)cc2)c(O)ccn1Cc1cccc(Cl)c1 | -6 | 12µM* | -1 | 13µM*
CCc1ccc2nc(N3CCN(C)CC3)c(C#N)cc2c1 | 17* | 17% | 22* | ?
CCOC(=O)Cc1csc(NC(=O)CN2CCOCC2)n1 | -5 | ? | -1 | 9.3µM*
CCCCn1c(SCC(=O)NC2CCS(=O)(=O)C2)nc2cc(S(N)(=O)=O)ccc21 (configuration not stated) | -3 | ? | -4 | ?
Cc1cc(NCCN2CCOCC2)n2ncc(-c3ccccc3)c2n1 | 41* | 146% | 28* | 167%
C(=C\c1ccncc1)/c1ccccc1 | 34 | ? | 36* | ?
O=C(c1ccc2nc(Cc3cccc(Cl)c3)oc2c1)N1CCOCC1 | 69* | 13% | 59* | -1%
Clc1ccccc1/C=N/Nc1cc(N2CCOCC2)ncn1 | 33 | 121% | 32 | 8.3µM*
N#Cc1ccccc1NC(=O)C(=O)NCCc1csc(-c2ccc(F)cc2)n1 | · | -2% | · | -23%
CCOC(=O)N1CCN(C(=O)CCn2c(=S)[nH]c3ccsc3c2=O)CC1 | 14 | 19% | 13 | 9.3µM*
SMILES | Shiga toxin inh | Pf growth 48h | CHX counter | Pf growth 96h
O=C(NCc1ccc2[nH]c3c(c2c1)CCCC3)c1ccc(S(=O)(=O)N2CCCC2)cc1 | -15 | 0% | 1 | 13µM*
COc1cc(/C=C/C(=O)NC(=O)c2ccccc2O)ccc1O | -22 | ? | -2 | -7%
Cc1nc2ccccc2c2nc(NC(=O)Cc3ccccc3)nn12 | 42* | 79% | 10 | ·
CCOc1ccccc1NC(=O)CN1CCc2ccccc2C1 | 17 | ? | -1 | ?
Cc1nc(C)c(C(=O)OCC(=O)Nc2cccc(C)c2C)s1 | · | 31% | · | 98%
O=C(NC1CCCCC1)C(c1cccs1)N(C(=O)c1ccco1)c1ccc2c(c1)OCCO2 (configuration not stated) | 10* | ? | 24* | 303%
O=c1c(-c2ccccc2)coc2c(CN3CCCCC3)c(O)ccc12 | -4 | ? | 0 | ?
CCO[C@H]1OC(C(=O)NCc2nc3ccccc3[nH]2)=C[C@@H](C2CCCCC2)[C@@H]1CCCO | -10 | ? | 2 | 9.3µM*
Nc1nc2c(c(=O)[nH]1)N(C=O)[C@H](CNc1ccc(C(=O)N[C@@H](CCC(=O)O)C(=O)O)cc1)CN2 | · | 0%[12.8 µM] | · | -1%[12.8 µM]
COC(=O)c1ccc(NC(=O)C2CCCN2S(=O)(=O)c2ccc(F)cc2)cc1 (configuration not stated) | -2 | -12% | -2 | 29%
CCCCN(Cc1ccco1)S(=O)(=O)c1csc(C(N)=O)c1 | -4 | 16% | 0 | 9.3µM*
